Experiment [1] can be described thus: TOX21_p53_BLA_p2_viability: Viability Assessment in the Tox21 HCT-116 p53 Agonism Beta-lactamase Assay, Phase 2 (AID 2283591).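 Further: compound exposure lasted 16 h at 37 °C; actives lower the ATP signal meaning cytotoxicity.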 The essentials:
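HCT116 p53-bla cells, 4000/well, dosed after 5 h plating (217-fold dilution of DMSO stocks) and incubated 16 h at 37C. Viability taken as cellular ATP by CellTiter-Glo luminescence after 30 min RT; signal loss marks cytotoxicity.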

Experiment [2] addresses Cellular tumor antigen p53 (Homo sapiens) (UniProt P04637). The experiment can be described thus: TOX21_p53_BLA_p2_ratio: Tox21 HCT-116 p53 Agonism Beta-lactamase Assay, Ratio, Phase 2 (AID 2283592). The procedure, abridged:
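Cleaved-to-uncleaved substrate ratio (460 vs 530 nm) measured in HCT116 cells with an inducible beta-lactamase reporter linked to p53 activity. Compounds incubated 16 h at 37C before 2 h room-temperature CCF4-AM loading.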

A short description of experiment [3]: TOX21_p53_BLA_p3_viability: Viability Assessment in the Tox21 HCT-116 p53 Agonism Beta-lactamase Assay, Phase 3 (AID 2283593).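 Further: cells exposed to compound for 16 h before reading.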 The essentials:
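HCT116 cells, 4000/well, dosed 5 h after plating by pin transfer (217-fold dilution from DMSO stock) and incubated 16 h at 37C, 5% CO2. Viability read as ATP luminescence with CellTiter-Glo after 30 min at room temperature.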

Experiment [4] deals with Cellular tumor antigen p53 (Homo sapiens) (UniProt P04637). Description: TOX21_p53_BLA_p3_ratio: Tox21 HCT-116 p53 Agonism Beta-lactamase Assay, Ratio, Phase 3 (AID 2283596). The procedure, abridged: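 Cells were seeded at 4000/well, rested 5 h at 37C, then dosed with DMSO compound solutions (217-fold dilution) for 16 h. CCF4-AM substrate was loaded for 2 h at room temperature, and the 460/530 nm emission ratio was fitted for gain of signal versus DMSO.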

The target is the same in experiment [5]. The experiment can be described thus: TOX21_p53_BLA_p5_ratio: Tox21 HCT-116 p53 Agonism Beta-lactamase Assay, Ratio, Phase 5 (AID 2283599). The procedure, abridged: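 HCT-116 p53-bla cells (4000/well) plated 5 h, dosed with compound (217-fold DMSO dilution) for 16 h at 37 C; CCF4-AM substrate 2 h at room temperature. Activity is the 460/530 nm emission ratio (405 nm excitation), fitted in gain-of-signal direction versus DMSO.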

Experiment [6] shares this target. Description: TOX21_p53_BLA_p4_ratio: Tox21 HCT-116 p53 Agonism Beta-lactamase Assay, Ratio, Phase 4 (AID 2283601). The essentials:
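HCT-116 p53 beta-lactamase reporter cells (4000/well) preincubated 5 h, then compound (217-fold dilution of DMSO stock) for 16 h at 37C. CCF4-AM substrate added 2 h at room temperature; 460/530 nm emission ratio fitted upward versus DMSO.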

Experiment [7] is described as follows: TOX21_p53_BLA_p5_viability: Viability Assessment in the Tox21 HCT-116 p53 Agonism Beta-lactamase Assay, Phase 5 (AID 2283600). The procedure, abridged: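 Viability is taken from cellular ATP content, measured by luciferase luminescence in the same wells after the beta-lactamase ratio read. Cells are seeded at 4000 per well and exposed to DMSO-dissolved compounds, diluted 217-fold, for 16 h.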

Experiment [8] in a line: TOX21_p53_BLA_p4_viability: Viability Assessment in the Tox21 HCT-116 p53 Agonism Beta-lactamase Assay, Phase 4 (AID 2283597).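 Further: hits lower the luminescence signal meaning cytotoxicity.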 The essentials:
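Viability is taken as cellular ATP: after 16 h compound exposure of HCT116 cells and a 2 h room-temperature CCF4-AM substrate step, CellTiter-Glo reagent is added and luminescence is measured 30 min later.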

Results filed as inconclusive are left out. Active and inactive are the calls of the source. How the source made its calls: active means hit-call score of the fitted dose curve at least 0.9, where 1 is the maximum; inconclusive means response in the unintended direction; inactive means score below 0.9.

Sequence of Cellular tumor antigen p53 (Homo sapiens) (P04637 whole entry, looked up): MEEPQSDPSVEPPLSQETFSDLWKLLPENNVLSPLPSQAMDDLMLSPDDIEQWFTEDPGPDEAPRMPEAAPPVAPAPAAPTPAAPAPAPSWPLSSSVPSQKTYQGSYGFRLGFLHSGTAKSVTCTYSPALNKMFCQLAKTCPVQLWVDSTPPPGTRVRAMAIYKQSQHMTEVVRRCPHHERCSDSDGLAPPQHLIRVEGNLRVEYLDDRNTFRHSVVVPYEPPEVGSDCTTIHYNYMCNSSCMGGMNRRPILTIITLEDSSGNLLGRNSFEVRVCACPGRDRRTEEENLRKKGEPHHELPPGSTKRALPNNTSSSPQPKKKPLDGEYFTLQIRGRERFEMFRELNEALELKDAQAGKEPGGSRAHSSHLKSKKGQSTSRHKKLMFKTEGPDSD

Turning to `COC(=O)C(c1ccccc1)C1CCCCN1` (stereo not given), the compound was classed as inactive in experiment [1], in experiment [2], in experiment [3], in experiment [4], in experiment [5] and in experiment [6].

Consider `C[C@@H](CO)NC(=O)[C@@H]1C=C2c3cccc4[nH]cc(c34)C[C@H]2N(C)C1`, for which the compound was called inactive in experiment [1], in experiment [2], in experiment [3], in experiment [4], in experiment [5] and in experiment [7]. In addition, in experiment [6], the outcome was inactive.

Regarding `C[C@@H]1CN(C2CCC(C#N)(c3ccc(F)cc3)CC2)CC[C@]1(C(=O)O)c1ccccc1` (stereo not given in full), the compound was called inactive in experiment [1], in experiment [2], in experiment [3], in experiment [4], in experiment [5] and in experiment [6].

As usually defined, the AC50 is the concentration giving half of the maximal activity seen. For the compound `C[C@]12CC[C@@H]3c4ccc(OC(=O)N(CCCl)CCCl)cc4CC[C@H]3[C@@H]1CC[C@@H]2O`, the result in experiment [1] and in experiment [3] was inactive. For the same compound, the AC50 in experiment [2] is 24.6 µM (active); in experiment [4], 29 µM (active); in experiment [5], 25.2 µM (active); in experiment [6], 31.9 µM (active).

For the compound `CN1CCC(O)(c2ccc(F)cc2)C(C(=O)c2ccc(F)cc2)C1` (stereo not given), the call in experiment [1], in experiment [2], in experiment [3] and in experiment [5] was inactive.

Consider `CN1C[C@H](CNC(=O)OCc2ccccc2)C[C@@H]2c3cccc4c3c(cn4C)C[C@H]21`, for which the compound was classed as inactive in experiment [1], in experiment [2], in experiment [3] and in experiment [7]. Besides, the concentration at half-maximal activity (AC50) in experiment [8] is 38.7 µM (active).

As for `CC[C@H]1[C@@H]2C[C@H]3[C@@H]4N(C)c5ccccc5[C@]45C[C@@H](C2C5O)N3[C@@H]1O` (stereo not given in full), the call in experiment [1], in experiment [2], in experiment [3], in experiment [8], in experiment [7] and in experiment [6] was inactive.

Consider `CNCC(O)c1ccc(O)cc1` (stereo not given), for which the outcome in experiment [1], in experiment [2], in experiment [3], in experiment [8], in experiment [5] and in experiment [7] was inactive. Moreover, the outcome in experiment [6] was inactive.

On to `O=C1c2ccccc2C(=O)C1C(=O)C(c1ccccc1)c1ccccc1`, for which the call in experiment [1], in experiment [3], in experiment [5] and in experiment [7] was inactive. Besides, the values for the concentration at half-maximal activity (AC50) in experiment [2], in experiment [8] and in experiment [6] were 37.1 µM (active), 44 µM (active) and 36.6 µM (active), respectively.

In the case of `Oc1cccc[c]1[Hg][Cl]`, the concentration at half-maximal activity (AC50) was 4.03 µM (active) in experiment [1]; 8.58 µM (active) in experiment [2]; 9.5 µM (active) in experiment [3]; 4.24 µM (active) in experiment [8]; 6.39 µM (active) in experiment [5]; 3.94 µM (active) in experiment [7]. Also, the AC50 in experiment [6] was 8.72 µM (active).

Take `C[N+](C)(C)C`: the compound was classed as inactive in experiment [1], in experiment [2], in experiment [3], in experiment [8], in experiment [5] and in experiment [7].

On to `CC(C)NCC(O)c1ccc([N+](=O)[O-])cc1` (stereo not given), for which the result in experiment [1], in experiment [2], in experiment [3], in experiment [8], in experiment [7] and in experiment [6] was inactive.

Consider `COC1=CC(=O)O[C@@H](CCc2ccccc2)C1`, for which the call in experiment [1], in experiment [2], in experiment [3], in experiment [8], in experiment [5] and in experiment [7] was inactive. The outcome in experiment [6] was inactive.
